Experimental data: PMC4081100, “A DNA-binding-site landscape and regulatory network analysis for NAC transcription factors in Arabidopsis thaliana”

Assays:
Assay in all cases: universal protein binding microarray (PBM); transcription factors of Arabidopsis thaliana; high values mean tight binding
Conditions in all cases: protein: recombinant; tags: GST; chain copies: 2; dsDNA, one strand shown
[1] = biological target: T1, GST-ANAC092(1-176) (Arabidopsis thaliana, UniProt Q9FKA0 1-176)
T1 sequence: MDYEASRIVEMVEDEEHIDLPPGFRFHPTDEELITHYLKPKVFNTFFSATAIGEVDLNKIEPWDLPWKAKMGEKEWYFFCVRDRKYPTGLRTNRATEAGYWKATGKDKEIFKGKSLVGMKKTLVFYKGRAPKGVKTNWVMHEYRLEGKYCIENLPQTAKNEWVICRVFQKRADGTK
Procedure, shortened: (§1)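 Protein amounts were determined by A280 or anti-GST western blot after glutathione–Sepharose 4B purification of GST-tagged proteins induced in cells, with zinc acetate included for zinc-finger proteins. Duplicate runs at 200 to 500 nM final were done on custom all-10-mer Agilent 4 × 180K arrays made double-stranded by primer extension. The normalised enrichment score (E-score) over gapped and ungapped 8-mers is the measure of binding.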

[2] = biological target: GST-NTL6(1-168) (Arabidopsis thaliana, UniProt Q9SCK6 1-168)
Sequence of GST-NTL6(1-168) (Q9SCK6 1-168): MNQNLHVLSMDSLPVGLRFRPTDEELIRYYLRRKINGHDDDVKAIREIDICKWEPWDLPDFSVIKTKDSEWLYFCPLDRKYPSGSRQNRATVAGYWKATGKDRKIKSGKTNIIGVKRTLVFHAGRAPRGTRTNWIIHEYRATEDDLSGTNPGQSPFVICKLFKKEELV
Procedure, shortened: as §1

[3] = biological target: T2, GST-ANAC019 NAC domain (Arabidopsis thaliana, UniProt Q9C932 14-162)
T2 sequence: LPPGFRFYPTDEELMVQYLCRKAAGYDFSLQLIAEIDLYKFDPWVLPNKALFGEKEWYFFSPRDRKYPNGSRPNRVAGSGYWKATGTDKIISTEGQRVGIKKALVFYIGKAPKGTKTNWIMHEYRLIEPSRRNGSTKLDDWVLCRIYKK
Procedure, shortened: as §1

[4] = biological target: T3, GST-ANAC055(1-171) (Arabidopsis thaliana, UniProt Q9LDY8 1-171)
T3 sequence: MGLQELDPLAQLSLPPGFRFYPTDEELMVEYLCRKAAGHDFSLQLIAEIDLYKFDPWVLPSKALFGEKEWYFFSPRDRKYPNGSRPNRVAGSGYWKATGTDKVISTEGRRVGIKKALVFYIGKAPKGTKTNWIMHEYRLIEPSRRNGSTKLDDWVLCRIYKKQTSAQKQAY
Procedure, shortened: as §1

[5] = biological target: T4, GST-ATAF1 NAC domain (Arabidopsis thaliana, UniProt Q39013 7-158)
T4 sequence: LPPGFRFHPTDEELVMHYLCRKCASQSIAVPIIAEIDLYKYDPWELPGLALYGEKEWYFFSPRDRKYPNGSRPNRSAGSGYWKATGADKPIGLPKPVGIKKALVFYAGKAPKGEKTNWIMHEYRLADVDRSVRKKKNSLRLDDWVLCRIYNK
Procedure, shortened: as §1

[6] = biological target: T5, GST-ANAC092(1-285) full length (Arabidopsis thaliana, UniProt Q9FKA0 1-285)
T5 sequence: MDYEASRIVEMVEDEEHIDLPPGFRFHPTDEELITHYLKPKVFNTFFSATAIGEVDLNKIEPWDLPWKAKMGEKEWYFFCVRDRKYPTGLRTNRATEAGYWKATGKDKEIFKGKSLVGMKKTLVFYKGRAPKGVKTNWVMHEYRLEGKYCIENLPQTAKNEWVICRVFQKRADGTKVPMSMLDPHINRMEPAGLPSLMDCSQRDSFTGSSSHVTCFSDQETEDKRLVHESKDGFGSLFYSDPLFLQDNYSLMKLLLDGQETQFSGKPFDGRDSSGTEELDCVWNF
Procedure, shortened: as §1

[7] = biological target: T6, GST-NAP(1-166) (Arabidopsis thaliana, UniProt O49255 1-166)
T6 sequence: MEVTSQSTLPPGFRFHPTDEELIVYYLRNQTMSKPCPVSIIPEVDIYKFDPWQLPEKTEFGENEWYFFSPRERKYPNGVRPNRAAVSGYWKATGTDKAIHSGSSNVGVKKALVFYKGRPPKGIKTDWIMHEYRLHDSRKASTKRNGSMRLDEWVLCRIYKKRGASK
Procedure, shortened: as §1

[8] = biological target: T7, GST-NST2(1-184) (Arabidopsis thaliana, UniProt Q9M274 1-184)
T7 sequence: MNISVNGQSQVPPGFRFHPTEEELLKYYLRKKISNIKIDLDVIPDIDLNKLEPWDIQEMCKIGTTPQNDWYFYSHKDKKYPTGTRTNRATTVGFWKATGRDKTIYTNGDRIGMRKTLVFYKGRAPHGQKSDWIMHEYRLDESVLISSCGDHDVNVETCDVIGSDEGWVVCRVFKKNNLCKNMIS
Procedure, shortened: as §1

[9] = biological target: T8, GST-NTL8 NAC domain (Arabidopsis thaliana, UniProt Q9XIN7 14-156)
T8 sequence: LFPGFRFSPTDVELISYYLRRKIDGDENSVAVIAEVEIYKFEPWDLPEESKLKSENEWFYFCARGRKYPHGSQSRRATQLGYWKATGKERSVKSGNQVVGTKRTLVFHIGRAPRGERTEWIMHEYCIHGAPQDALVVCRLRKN
Procedure, shortened: as §1

[10] = biological target: T9, GST-SND1(1-203) (Arabidopsis thaliana, UniProt Q9LPI7 1-203)
T9 sequence: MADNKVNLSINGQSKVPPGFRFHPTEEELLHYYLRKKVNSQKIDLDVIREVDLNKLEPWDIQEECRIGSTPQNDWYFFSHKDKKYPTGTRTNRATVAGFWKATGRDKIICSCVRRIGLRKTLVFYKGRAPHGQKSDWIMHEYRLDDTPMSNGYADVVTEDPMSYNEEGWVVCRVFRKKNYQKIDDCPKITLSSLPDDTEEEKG
Procedure, shortened: as §1

[11] = biological target: T10, GST-VND3 NAC domain (Arabidopsis thaliana, UniProt Q9FH59 12-162)
T10 sequence: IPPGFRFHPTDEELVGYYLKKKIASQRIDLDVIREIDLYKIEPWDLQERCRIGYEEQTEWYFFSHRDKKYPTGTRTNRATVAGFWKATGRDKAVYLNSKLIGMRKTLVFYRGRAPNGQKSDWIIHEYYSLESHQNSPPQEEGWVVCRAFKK
Procedure, shortened: as §1

[12] = biological target: T11, GST-VND7 NAC domain (Arabidopsis thaliana, UniProt Q9C8W9 9-158)
T11 sequence: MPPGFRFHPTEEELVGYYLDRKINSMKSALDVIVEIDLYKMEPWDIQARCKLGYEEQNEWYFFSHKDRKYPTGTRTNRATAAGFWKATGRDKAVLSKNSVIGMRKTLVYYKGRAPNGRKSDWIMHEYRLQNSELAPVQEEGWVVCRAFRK
Procedure, shortened: as §1

| Sequence | binding signal [1] [E-score] | binding signal [2] [E-score] | binding signal [3] [E-score] | binding signal [4] [E-score] | binding signal [5] [E-score] | binding signal [6] [E-score] | binding signal [7] [E-score] | binding signal [8] [E-score] | binding signal [9] [E-score] | binding signal [10] [E-score] | binding signal [11] [E-score] | binding signal [12] [E-score] |
| --- | --- | --- | --- | --- | --- | --- | --- | --- | --- | --- | --- | --- |
| CACGGCAA | 0.457 | 0.0683 | 0.471 | 0.44 | 0.364 | 0.456 | 0.36 | 0.256 | 0.0895 | 0.123 | 0.456 | 0.444 |
| ACGTTTCC | 0.411 | 0.141 | 0.312 | 0.343 | 0.327 | 0.432 | 0.354 | 0.255 | 0.439 | 0.381 | 0.347 | 0.359 |
| GCGTGTAA | 0.444 | 0.0655 | 0.297 | 0.222 | 0.201 | 0.438 | 0.155 | 0.275 |  | 0.347 | 0.246 | 0.2 |
| GAAACGTA | 0.355 | 0.0734 | 0.241 | 0.219 | 0.224 | 0.411 | 0.223 | 0.212 | 0.288 | 0.435 | 0.332 | 0.268 |
| AACACGCT | 0.416 | 0.134 | 0.185 | 0.236 | 0.174 | 0.431 | 0.2 | 0.3 |  | 0.227 | 0.0943 | 0.142 |
| AAGCGTAA | 0.214 | 0.0576 | 0.168 | 0.0793 | 0.175 | 0.3 | 0.119 | 0.212 |  | 0.426 | 0.13 | 0.115 |
